Several values for one entry are separate records, joined by “and”; a condition that tells them apart may be missing. Equal values may be shown once. Results filed as inconclusive are left out. Where a call stands in place of a potency, no number is given. Activity calls are given as the source filed them. Unless noted, calls come from the whole dose curve; as a rule, active = well fitted curve in the direction sought with a large enough effect; inconclusive = small, poorly fitted or top-dose-only effect, or another doubt; inactive = no such curve, though single readings can be large; an effect the other way counts as inactive or inconclusive. Residues, ends and D or L forms follow the SMILES beside them. *: point of attachment. Cbz = O=C(OCc1ccccc1)*
Assays:
[1] = target: DNA repair nuclease/redox regulator APEX1 (Homo sapiens) (UniProt P27695); experiment: qHTS Validation Assay for Inhibitors of the Human Apurinic/apyrimidinic Endonuclease 1 (APE1) (AID 1705; note: potency is the fitted concentration of half-maximal effect;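 for activity change, negative = inhibition: TAMRA fluorescence gain over two minutes as APE1 cuts a quenched THF abasic duplex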)
Outline: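 qHTS, 1536-well. APE1 + cpd 15 min RT → 50 nM TAMRA/BHQ-2 THF-abasic dsDNA substrate → kinetic fluorescence, 3 reads/60 s; delta(read3−read1) = reaction progress. No-enzyme buffer = negative control.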

[2] = Counterscreen for APE1 Inhibitors: Fluorescent Dye Displacement Validation Assay (AID 1707)
Outline: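 Endpoint fluorescence read at 480 nm excitation / 540 nm emission; DNA-binding compounds lower signal by displacing 250 nM Thiazole Orange from 50 nM dsDNA containing a tetrahydrofuran abasic site, Tris-HCl pH7.5 buffer with NaCl and MgCl2.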

[3] = target: Endonuclease 4 (Escherichia coli (strain K12)) (UniProt P0A6C1); experiment: Counterscreen for APE1 Inhibitors: qHTS Validation Assay for Inhibitors of Endonuclease IV (AID 1708)
Outline: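 Incision of a double-stranded 50 nM TAMRA/BHQ-2 abasic substrate was followed kinetically (525/598 nm, reads every 60 s) after 15 min enzyme–compound preincubation with 2 nM EndoIV in pH 7.5 Tris buffer with MgCl2, DTT and Tween-20; concentration-response format.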

[4] = qHTS for differential inhibitors of proliferation of Plasmodium falciparum line 7G8 (AID 1815);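 note: parasite growth measured after three days of incubation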; note: potency is the fitted concentration of half-maximal effect
[5] = qHTS for differential inhibitors of proliferation of Plasmodium falciparum line GB4 (AID 1816); conditions: Potency: Plasmodium falciparum GB4 proliferation inhibition;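 note: parasite growth measured after 72 h incubation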; note: potency is the fitted concentration of half-maximal effect
[6] = qHTS for differential inhibitors of proliferation of Plasmodium falciparum line 3D7 (AID 1876); note: potency is the fitted concentration of half-maximal effect
[7] = qHTS for differential inhibitors of proliferation of Plasmodium falciparum line D10 (AID 1877);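 note: parasites grown with compound for 72 h before DNA staining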; note: potency is the fitted concentration of half-maximal effect
[8] = qHTS for differential inhibitors of proliferation of Plasmodium falciparum line Dd2 (AID 1882); conditions: Potency: Plasmodium falciparum Dd2 proliferation inhibition; note: nearly all actives have a fitted effect of over 65% in size; note: potency is the fitted concentration of half-maximal effect
Outline: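 SYBR Green DNA fluorescence (ex 485, em 535 nm) after overnight lysis quantifies parasite growth; compound exposure lasted 72 h at 37 C on infected red cells at 2.5% hematocrit, 0.3% parasitemia (final). Artemisinin 0.29 uM and vehicle wells define normalization.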

[9] = qHTS for differential inhibitors of proliferation of Plasmodium falciparum line W2 (AID 1883); conditions: Potency: Plasmodium falciparum W2 proliferation inhibition;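 note: parasites grown with compound for 72 h before lysis and staining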; note: potency is the fitted concentration of half-maximal effect
[10] = qHTS for differential inhibitors of proliferation of Plasmodium falciparum line HB3 (AID 1886); conditions: Potency: Plasmodium falciparum HB3 proliferation inhibition;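 note: parasites grown with compound for 72 h before SYBR Green readout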; note: potency is the fitted concentration of half-maximal effect
[11] = qHTS Assay for Modulators of Human Peripheral Myelin Protein 22 (PMP22) Expression/Activity (AID 1967; active = well fitted curve in the direction sought with a large enough effect in the signal ratio; the % refers to the signal ratio)
Outline: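 Luminescence ratio of Pmp22 promoter-driven green luciferase to EF-alpha-driven red luciferase, in engineered mouse MSC80 Schwann cells, served as read-out. Compounds were incubated 24h; untreated cells defined 0% Activity; curves were classified by r2, magnitude and activity.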

[12] = target: Ferritin light chain (Equus caballus) (UniProt P02791); experiment: qHTS Validation Assay for Identification of Novel General Anesthetics (AID 2323); note: potency is the fitted concentration of half-maximal effect
Outline: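 Fluorescence at 535 nm (excitation 380 nm) reported loss of 1-AMA binding to horse-spleen apoferritin (10 uM) in PBS with 50% saturated 1-aminoanthracene, after 10 min room-temperature incubation with compound; values from Hill fits of normalized response.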

[13] = target: ATP-dependent DNA helicase Q1 (Homo sapiens) (UniProt P46063); experiment: qHTS Validation Assay for Inhibitors of RecQ-Like Dna Helicase 1 (RECQ1) (AID 2353)
Outline: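 RECQ1T1 50 nM; forked duplex (20 bp + 30-nt ss tails) 200 nM, ATP 2 mM final; pH 8.0, 2 mM MgCl2, 2.5 ug/ml poly(dI-dC); 15 min compound preincubation; discontinuous kinetic read over 2 h at RT.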

[14] = target: RecQ-like DNA helicase BLM (Homo sapiens) (UniProt P54132); experiment: qHTS Validation Assay for Inhibitors of Bloom's syndrome helicase (BLM) (AID 2364); note: potency is the fitted concentration of half-maximal effect
Outline: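 Forked 20-bp duplex substrate (200 nM, TAMRA/BHQ-2) plus 2 mM ATP added after 15 min compound preincubation with 50 nM enzyme, pH 8.0, poly(dI-dC) 2.5 ug/ml. Strand separation followed by fluorescence (525/598 nm) over 2 h, normalized to enzyme-free and DMSO controls.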

[15] = qHTS Assay for Lipid Storage Modulators (AID 1519; calls by dose curve); conditions: Drosophila S3 cells, BODIPY lipid droplet/cell ratio, laser cytometry, cells loaded with oleic acid; for activity change, negative = inhibition: at 57.5 µM (top of the series)
Outline: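 Cells seeded at 5,000 per well were treated with compounds over a concentration series and loaded with oleic acid (400 uM, as added). Lipid droplet fluorescence (488 nm excitation, 500-530 nm channel) was read by laser-scanning cytometry and normalized to 20 uM Triacsin C.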

[16] = target: alpha-glucosidase (Oryza sativa, rice) (UniProt Q653V4); experiment: Counterscreen for Glucocerebrosidase Inhibitors: qHTS Assay for Rice alpha-Glucosidase at pH 5.0 (AID 997)
Outline: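 Endpoint fluorogenic assay at pH 5.0: compounds (0.7 nM to 77 uM) titrated against 4 nM rice enzyme and 400 uM 4-MU-alpha-glucoside for 20 min at room temperature; NaOH/glycine stop, read ex 365/em 440 nm, Hill-fitted AC50.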

[17] = measured here: cell count channel max response
[18] = measured here: lipid channel max response

Chain of DNA repair nuclease/redox regulator APEX1 (Homo sapiens) (P27695 whole entry, looked up): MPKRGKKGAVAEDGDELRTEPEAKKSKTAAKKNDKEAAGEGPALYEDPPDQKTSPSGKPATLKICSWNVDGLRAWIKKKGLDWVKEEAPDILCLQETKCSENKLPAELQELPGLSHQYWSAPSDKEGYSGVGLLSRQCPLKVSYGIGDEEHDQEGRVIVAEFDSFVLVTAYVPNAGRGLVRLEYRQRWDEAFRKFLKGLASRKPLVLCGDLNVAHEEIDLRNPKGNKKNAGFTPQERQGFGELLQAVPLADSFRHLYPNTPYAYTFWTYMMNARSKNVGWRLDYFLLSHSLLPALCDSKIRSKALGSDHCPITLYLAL
Chain of ATP-dependent DNA helicase Q1 (Homo sapiens) (P46063 whole entry, looked up): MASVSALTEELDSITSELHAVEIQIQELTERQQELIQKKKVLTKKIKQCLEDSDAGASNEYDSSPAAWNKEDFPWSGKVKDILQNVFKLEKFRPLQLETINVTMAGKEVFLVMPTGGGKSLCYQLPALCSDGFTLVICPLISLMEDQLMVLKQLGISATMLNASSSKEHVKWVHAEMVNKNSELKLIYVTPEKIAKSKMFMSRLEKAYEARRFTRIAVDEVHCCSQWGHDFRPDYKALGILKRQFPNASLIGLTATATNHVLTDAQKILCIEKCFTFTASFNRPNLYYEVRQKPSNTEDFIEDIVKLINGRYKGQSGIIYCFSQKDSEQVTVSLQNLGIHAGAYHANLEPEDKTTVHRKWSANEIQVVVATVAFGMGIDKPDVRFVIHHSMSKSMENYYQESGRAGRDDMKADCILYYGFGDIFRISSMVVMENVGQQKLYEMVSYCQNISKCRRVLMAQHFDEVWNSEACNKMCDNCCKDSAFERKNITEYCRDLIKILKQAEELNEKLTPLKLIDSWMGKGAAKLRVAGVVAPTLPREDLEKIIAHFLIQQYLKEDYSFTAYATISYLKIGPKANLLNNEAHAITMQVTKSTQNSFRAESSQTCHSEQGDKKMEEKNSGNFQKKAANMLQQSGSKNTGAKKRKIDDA
Chain of RecQ-like DNA helicase BLM (Homo sapiens) (P54132 whole entry, looked up): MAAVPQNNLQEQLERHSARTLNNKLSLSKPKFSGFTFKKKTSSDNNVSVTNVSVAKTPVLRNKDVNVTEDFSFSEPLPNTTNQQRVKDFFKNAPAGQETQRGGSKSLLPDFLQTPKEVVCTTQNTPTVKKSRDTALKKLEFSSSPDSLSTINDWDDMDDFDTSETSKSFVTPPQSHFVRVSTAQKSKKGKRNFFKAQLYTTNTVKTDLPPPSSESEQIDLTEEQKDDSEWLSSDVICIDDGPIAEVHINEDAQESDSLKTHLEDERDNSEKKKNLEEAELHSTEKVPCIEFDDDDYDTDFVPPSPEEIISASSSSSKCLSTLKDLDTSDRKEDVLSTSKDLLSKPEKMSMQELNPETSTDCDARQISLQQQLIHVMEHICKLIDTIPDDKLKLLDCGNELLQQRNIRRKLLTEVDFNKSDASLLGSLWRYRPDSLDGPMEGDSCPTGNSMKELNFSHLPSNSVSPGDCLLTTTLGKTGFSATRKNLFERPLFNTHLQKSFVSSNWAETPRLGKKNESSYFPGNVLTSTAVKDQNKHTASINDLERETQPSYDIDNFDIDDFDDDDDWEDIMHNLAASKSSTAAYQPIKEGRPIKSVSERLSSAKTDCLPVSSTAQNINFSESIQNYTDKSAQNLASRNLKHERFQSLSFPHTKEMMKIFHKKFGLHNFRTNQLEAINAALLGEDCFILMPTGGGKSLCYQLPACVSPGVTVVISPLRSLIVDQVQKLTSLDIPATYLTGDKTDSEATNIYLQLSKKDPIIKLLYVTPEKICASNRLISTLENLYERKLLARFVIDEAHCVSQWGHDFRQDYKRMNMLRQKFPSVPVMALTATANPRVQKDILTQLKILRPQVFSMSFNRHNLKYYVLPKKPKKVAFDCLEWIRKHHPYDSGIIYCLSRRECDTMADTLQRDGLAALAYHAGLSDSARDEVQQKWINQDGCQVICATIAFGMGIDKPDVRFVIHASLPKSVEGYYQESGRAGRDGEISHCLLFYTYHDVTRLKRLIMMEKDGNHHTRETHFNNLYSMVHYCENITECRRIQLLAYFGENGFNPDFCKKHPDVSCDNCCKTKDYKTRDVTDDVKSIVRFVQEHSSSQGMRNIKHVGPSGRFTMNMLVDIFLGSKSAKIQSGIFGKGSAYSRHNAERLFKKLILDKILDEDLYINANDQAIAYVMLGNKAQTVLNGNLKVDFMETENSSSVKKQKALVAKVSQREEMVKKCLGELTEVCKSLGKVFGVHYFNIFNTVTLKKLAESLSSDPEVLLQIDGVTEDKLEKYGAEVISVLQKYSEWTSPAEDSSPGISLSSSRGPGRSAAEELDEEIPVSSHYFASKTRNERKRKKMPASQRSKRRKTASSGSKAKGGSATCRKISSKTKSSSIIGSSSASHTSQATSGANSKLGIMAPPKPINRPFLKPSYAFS
Chain of Ferritin light chain (Equus caballus) (P02791 2-175 limits assumed): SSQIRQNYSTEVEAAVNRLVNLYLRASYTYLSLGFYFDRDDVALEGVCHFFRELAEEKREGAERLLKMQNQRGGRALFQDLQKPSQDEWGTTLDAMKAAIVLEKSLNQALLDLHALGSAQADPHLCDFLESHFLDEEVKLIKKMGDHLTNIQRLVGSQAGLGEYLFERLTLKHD

Structure (SMILES) | Potency [1] | Potency [2] | Potency [3] | Potency [4] | Potency [5] | Potency [6] | Potency [7] | Potency [8] | Potency [9] | Potency [10] | outcome [11] | Potency [12] | Potency [13] | Potency [14] | activity change, negative = inhibition [15] | max response [15, 17] | max response [15, 18] | outcome [16]
CC(C)(C)NCC(O)COc1cccc2[nH]c(=O)[nH]c12 (stereo not given) | inactive | inactive | inactive | inactive | inactive | inactive | inactive | inactive | inactive | inactive | inactive | inactive | inactive | inactive | – | – | – | –
CCCCCCCCCCCCCCCCCCOC[C@H](COP(=O)([O-])OCC[N+](C)(C)C)OC | – | inactive | inactive | inactive | inactive | inactive | inactive | inactive | inactive | inactive | inactive | – | inactive | – | 1.74% (inactive) | 55.6% | 57.7% | –
O=C1OC(=O)C2C3CCC(O3)C12 (stereo not given) | inactive | inactive | inactive | inactive | – | inactive | – | inactive | – | – | – | inactive | – | inactive | – | – | – | –
CCCOC(=O)c1c(-c2ccccc2)nc(CC)c(C(=O)SCC)c1CCC | inactive | inactive | inactive | 12.6 µM (active) | 11.2 µM (active) | – | 12.6 µM (active) | – | 10 µM (active) | 17.8 µM (active) | – | inactive | – | – | – | – | – | inactive
Cc1nc(N=Nc2ccc(C(=O)O)cc2)c(COP(=O)(O)O)c(C=O)c1O | inactive | inactive | – | inactive | inactive | inactive | inactive | – | inactive | inactive | – | inactive | inactive | – | -0.137% (inactive) | -21.8% | -20.3% | inactive
NCC(O)C1CCCCCCC1 (stereo not given) | inactive | inactive | inactive | 12.6 µM (active) | 5.62 µM (active) | inactive | inactive | 8.91 µM (active) | 3.16 µM (active) | inactive | – | inactive | inactive | – | – | – | – | –
NCCCCN | inactive | inactive | inactive | inactive | inactive | inactive | inactive | inactive | inactive | inactive | inactive | inactive | inactive | inactive | – | – | – | inactive
COC(=O)C(N)Cc1ccc(Cl)cc1 (stereo not given) | inactive | inactive | inactive | inactive | inactive | inactive | inactive | inactive | inactive | inactive | – | inactive | inactive | inactive | – | – | – | –
Nc1ccc2c3c(cccc13)C(=O)NC2=O | – | – | inactive | – | – | – | inactive | inactive | – | inactive | – | inactive | – | – | 0.251% (inactive) | -11.6% | -11.3% | inactive
CCCCCCC/C=C\CCCCCCCCC(=O)O | 35.5 µM (active) | – | – | inactive | inactive | inactive | inactive | – | inactive | inactive | inactive | 31.6 µM (active) | – | 28.2 µM (active) | -0.534% (inactive) | -11.1% | -10.7% | inactive
O=C(O)Cc1c[nH]c2ccc(O)cc12 | inactive | inactive | – | inactive | inactive | – | inactive | – | – | – | – | inactive | inactive | inactive | 1.1% (inactive) | -19.7% | -16.3% | inactive
N=C(N)c1ccc(OCCCCCOc2ccc(C(=N)N)cc2)cc1 (tested in a mixture with another compound) | inactive | inactive | inactive | 0.282 µM (active) | 0.251 µM (active) | 0.0891 µM (active) | 0.199 µM (active) | 1 µM (active) | 0.355 µM (active) | 0.224 µM (active) | – | inactive | inactive | inactive | – | – | – | inactive
COc1ccc2c(c1)c(CC(=O)O)c(C)n2C(=O)c1ccccc1 | inactive | inactive | inactive | inactive | inactive | inactive | inactive | inactive | inactive | inactive | inactive | – | inactive | – | – | – | – | inactive
N[C@H](C(=O)O)[C@H]1C[C@@H]1C(=O)O | 39.8 µM (active) | inactive | inactive | inactive | inactive | inactive | inactive | inactive | inactive | inactive | – | inactive | inactive | inactive | – | – | – | –
COc1ccccc1N1CCN(CCCNc2c(C)c(=O)n(C)c(=O)n2C)CC1 | – | inactive | inactive | inactive | – | 8.91 µM (active) | – | inactive | 8.91 µM (active) | – | – | inactive | inactive | inactive | -0.317% (inactive) | 38.5% | 37.3% | inactive
OCC1NCC(O)C(O)C1O (stereo not given) | inactive | inactive | inactive | inactive | inactive | inactive | inactive | inactive | inactive | inactive | inactive | – | inactive | inactive | – | – | – | –
Nc1ncnc2c1ncn2C1CCCC1 | inactive | inactive | inactive | inactive | – | – | inactive | inactive | – | – | – | inactive | inactive | – | – | – | – | inactive
CCN(CC)CCOC(=O)c1cc(Cl)c(N)cc1OC | inactive | inactive | inactive | inactive | inactive | inactive | inactive | inactive | inactive | inactive | inactive | inactive | inactive | inactive | – | – | – | inactive
C/C(=C\c1ccc(C(=O)O)cc1)c1ccc2c(c1)C(C)(C)CCC2(C)C | inactive | inactive | – | – | inactive | – | – | – | – | inactive | – | inactive | – | – | -4.87% (inactive) and -0.58% (inactive) | -0.191% and 31.2% | -3.14% and 29.9% | inactive
CC(C)[C@H](NC(=O)OCc1ccccc1)C(=O)N[C@H](C=O)Cc1ccccc1 (Cbz-Val-Phe-aldehyde) | inactive | inactive | inactive | 7.08 µM (active) | 4.47 µM (active) | 2.82 µM (active) | 8.91 µM (active) | – | 2.82 µM (active) | 5.01 µM (active) | – | inactive | inactive | – | – | – | – | inactive
CCn1c(=O)[nH]c2cc(Cl)c(Cl)cc21 | inactive | inactive | inactive | inactive | inactive | inactive | inactive | – | inactive | inactive | – | inactive | inactive | – | – | – | – | inactive
CC(N)(Cc1ccc(O)cc1)C(=O)O (stereo not given) | inactive | inactive | inactive | inactive | inactive | inactive | inactive | – | inactive | inactive | inactive | inactive | – | inactive | – | – | – | –

Source: PubChem BioAssay (NCATS)
